Measured values as given in the supplement of paper PMC6555819.

Columns and labels:
Assay in all cases: PBM binding z-score (relative to random genomic background probes); higher = stronger binding; sequences stand for … in GC…GCGATTGACAGCGTAGAATGAAGG
[1] = system: RARb homodimer (NR concentration 270 nM)
Summary of the method: (§1)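 Probes were double-stranded and carried 34-nt variable regions with direct-repeat seeds, single-nucleotide variants, half-site ablations and random human genomic background sequences, printed on custom Agilent 4×180K protein-binding microarrays. Arrays were incubated 1 h with ligand-free nuclear receptor dimers in PBS pH 7.4, 2% milk, 0.02% Triton X-100, 1 mM DTT, 0.2 mg/mL BSA and 0.4 mg/ml salmon testes DNA. Antibodies against each partner (one per run) detected binding, and scanned fluorescence was regression-normalized. Binding z-scores use the random background probes as reference.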

[2] = system: RARg:RXRa (NR concentration 270 nM, RXRa partner concentration 90 nM)
Summary of the method: as §1

[3] = system: RARg homodimer (NR concentration 270 nM)
Summary of the method: as §1

[4] = system: RXRa DBDmut IVT, anti-RXR (DBD mutation: RXRa K156A/R161A, NR concentration 90 nM)
Summary of the method: as §1

[5] = system: RXRa homodimer (NR concentration 180 nM)
Summary of the method: as §1

[6] = system: THRa:RXRa (NR concentration 90 nM, RXRa partner concentration 90 nM)
Summary of the method: as §1

[7] = system: THRa homodimer (NR concentration 90 nM)
Summary of the method: as §1

[8] = system: VDR homodimer (NR concentration 270 nM)
Summary of the method: as §1

Sequence	PBM binding z-score [1]	PBM binding z-score [2]	PBM binding z-score [3]	PBM binding z-score [4]	PBM binding z-score [5]	PBM binding z-score [6]	PBM binding z-score [7]	PBM binding z-score [8]
TCTTGTTGATCAAGCAGGTTAAGAAAGCCTGAGT	0.418	-0.0831	-0.348	0.561	0.248	0.444	-0.1	0.0832
TCATATTGGTAATACAGGTGAAAGTCGGCATCTA	0.667	0.388	0.332	1.69	0.917	0.669	0.437	0.279
AGTCAAAGTTCAGGACAAGGTAACGTAAAGCACG	3.29	5.05	5.13	3.14	3.26	4.05	2.59	2.15
ATCTCTAGATAAAGTTCAGTGAAAGATCGATAGA	1.84	1.4	2.06	0.839	0.79	0.243	-0.14	1.66
CTCGAAAGGTCGGTTGACGTGAGTATACGGATAA	1.53	2.54	2.8	1.06	2.29	1.21	-0.605	0.501
GCTTGTAGATCTAGGTTAAGAAAGACTAAGCTAA	-0.325	-0.324	-0.326	-0.252	-0.074	0.276	-0.767	-0.721
TGTGAAAGTTCAAAGGTAACGTAAGTATCCACAC	3.75	5.88	5.56	4.17	7	3.13	0.137	3.9
CGTCCAAGGTCAAAGGTCAGTGAAGAGATGACGG	5.42	8.7	7.94	3.87	10	4.99	2.62	4.06
TCATATAGGTAATACAGGTGAATGTCGGCATCTA	0.689	0.761	0.652	1.69	1.24	0.991	0.573	-0.00173
GGTCGGAGGACAAGGTCAGAGCTTTGTCCGTAGA	3.33	3.31	4.24	0.467	2.46	3.12	1.85	0.993
GCATATAGGTAATACAAGGTGGAAGTCCGATTGT	-0.533	0.279	0.315	0.235	0.566	2.03	-0.457	-0.109
ATCGAAAGGTCGAAGGTGAGAATACCCACCCGAA	2.62	4.34	4.24	1.42	5.85	2.23	-0.0436	0.515
ACAGACAGGTGATGAAGGAAACTCAGGCTATCAT	0.24	0.168	0.36	-0.0618	0.38	0.154	0.0695	-0.33
ACAGACAGGTAATGAAGGTAACTCAGGCTATCAT	0.185	0.351	0.385	-0.156	0.59	1.14	0.263	-0.0776
CCAGACAGGTGAAAGGTAACTCAGTCTGGTACGC	0.781	1.39	0.817	0.137	2.13	0.824	-0.156	-0.251
ATACCAAGGTGATCGTGCGGTCGTTGATACTAAC	0.887	0.886	0.233	-0.0167	0.159	1.23	0.424	0.302
CCTTCCGGGTCACGAGGTTATAGCACGACGAGCG	4.02	6.06	5.4	1.68	7.05	4.22	2.95	2.57
CCTTACGGGTCACGAGGTTATAGCGCGACGAGCG	3.63	5.98	5.29	1.62	6.87	3.59	1.07	1.9
TAGCCTATGTCATTCAGGGGCCAGTATAGAAAGC	0.708	1.65	0.547	-0.121	0.203	0.454	-0.611	-0.479

Sequence	PBM binding z-score [1]	PBM binding z-score [2]	PBM binding z-score [3]	PBM binding z-score [4]	PBM binding z-score [5]	PBM binding z-score [6]	PBM binding z-score [7]	PBM binding z-score [8]
CCTAACGGGTCACTGACAGGTTATAGCATTTGGA	2.94	5.4	4.16	1.48	4.09	2.46	-0.159	0.931
TGAATTAGGTTAAAGATCAGGGAACGTGGCGTCG	-0.0287	0.954	0.891	-0.199	1.58	0.806	0.0277	0.326
GCAGACAGCTGAAACGCAGGTAACTCAGGGTGGC	-0.98	-0.584	-0.685	-0.772	-0.453	0.284	-0.483	-1.05
AGAATGAGGTTAAGATCTGGGAAACAGAATACAT	0.808	2.11	1.54	1.04	2.48	2.26	0.582	0.27
TCATATAGGTAAATGCTGGGTGAAAGTCCGATCT	0.617	0.24	0.16	1.48	0.693	0.785	0.692	0.384
ATCTCTAGGTAAAAGTTGAGTGAATCCCGAGGAT	0.0614	0.517	0.653	0.044	0.435	0.387	0.0583	-0.06
GCGACTGGGTCAAAGCAGGTTACCATAAGGTTGG	2.76	3.65	3.32	0.713	3.11	4.65	0.279	0.45
AACGAAAGGTCGTGAGGTGAGTATACAGAAAGGC	3.14	4.62	3.99	1.68	5.2	3.55	1.33	0.812
GCTAGCAGGCCATTTGGATCACTCAATGACGGGC	-0.535	-0.278	-0.00293	0.0121	-0.0428	-0.754	-0.938	-0.518
ATCTCTAGTTAACCAAGTTCAGTGAATGCCGAAC	1.4	0.578	0.612	0.814	0.549	1.19	0.332	3.16
CGATCTAGGTCATCCAGGACAGTGAATACATTGA	3.01	4.03	4.66	2.18	2.71	3.78	2.35	2.06
TCTAGTTGGTCAAAGGTCGCACACTCGAAATGCG	3.14	4.78	2.91	1.27	5.6	2.48	0.836	1.26
CCGACTGGGGCAAGGTTACCATTACGCACAGCCA	1.42	0.911	1.17	-0.427	1.03	1.09	0.435	0.338
AATACAGGGGCACTAGGCCAGAGTAGGTACGAAT	0.82	0.814	0.835	0.764	0.611	0.473	-0.285	0.185
CCTAGCAGGCCAATCTGGGTCACTCGAGGCTTGA	2.3	1.11	1.12	-0.0882	0.738	3.7	0.253	0.136
CGTCCAAGGTCAGCATGTCAGTGAAAGCGACGTG	3.99	5.21	6	2.51	4.01	3.54	2.02	0.761
AGAACGAGGCCAATGAGTTGATAGCACGGGTGGC	0.127	0.169	0.718	1.01	0.286	0.223	0.00356	1.71
TAGCCTAGGTCATGCGGGCCAGTGTAGTGTCGGC	3.06	3.69	4.29	0.446	2.6	2.99	0.878	0.567
CCGAATGGGGCAAGGTTACCATAACGCACAGCCA	1.24	1.05	1.37	0.000118	1.39	1.26	0.404	0.214

Sequence	PBM binding z-score [1]	PBM binding z-score [2]	PBM binding z-score [3]	PBM binding z-score [4]	PBM binding z-score [5]	PBM binding z-score [6]	PBM binding z-score [7]	PBM binding z-score [8]
AGAATGAGGTTATACGTAGATCAGGAAAGAAAGT	0.817	1.68	1.3	1.77	2.25	2.15	0.219	0.894
TCTATTAGTTGAAGGGCAACTGACGAGTCCGTTT	1.26	0.617	0.548	1.49	0.829	0.242	-0.0338	1.4
AATACAGGGTCACTAGGGCAGAGTAGGTACGAAT	3.68	5.3	5.01	2.74	5.8	3.45	1.6	2.98
TCTTGTAGATCAACAGGTTAAGAAAGCTGGCCAA	0.358	0.2	-0.172	0.696	0.726	0.203	-0.285	-0.285
AGAATGAGGTTATACGTAGATCAGGGCAGAAAGT	1.33	1.72	1.08	1.89	2.36	2.43	1.05	1.47
CGAACCAGGTCATTGACAGGACAGTGAATAGTAA	2.5	4.94	4.22	3.22	3.57	3.31	1.84	1.8
ACTATTAGTTGAGACCAGGGCAACCGATAGGTTG	0.667	0.276	0.568	-0.232	0.3	1.79	0.11	0.0358
AATACAGGGTCACTAGTCCAGAGTAGGTACGAAT	3.23	4.5	4.83	2.7	4.87	3.31	1.32	2.27
TCTATTATTTGAAGGGCAACCGACGAGTCCGTTT	1.34	0.739	0.634	2.12	0.997	0.552	0.572	2.12
AGAATGAGGTTAAGATCAGGGCAACAGAATACAT	2.23	3.86	1.76	1.17	2.78	3.57	1.44	0.984
CCGAGTAGGTTATGGGCCATTCAGGCAACGGTGA	0.655	0.305	0.328	-0.165	0.5	0.298	0.0929	-0.0394
CGTCAAAGTCCAACTAAGGTAACGTAAAGCACGC	1.43	0.748	1.4	1.14	0.261	3.44	1.91	0.579
CGCCCAAGGTCAAGGTCAGTGAAAGAGACTCGAA	5.33	6.54	7.08	3.25	6.2	4.42	3.53	2.96
CTCGAAGGGTCGGTTGAGGTGAGTATACGGATAA	1.41	1.55	1.56	0.489	1.17	4.74	1.49	0.596
TCTATGAGTTGAAGGGCAACCGACGAGTCCGTTT	1.12	0.637	0.461	1.55	0.971	0.511	-0.405	1.57
ACTAGCAGGCCAAGTTTGGGTCACTCAAACAAAG	2.42	2.46	1.72	-0.26	0.865	2.54	0.952	0.495
TGTCAAAGTTCAAAGGTAATGTAAGTATCCACAC	3.63	5.97	5.84	4.44	6.5	3.15	-0.177	3.96
GCTCGAAGGACAAGGTCAGAGCTTTGTCCGTAGA	3.06	3.15	3.49	0.0106	2.51	2.65	0.93	0.387
